Laboratory results from PubChem BioAssay AID1430 (University of Pittsburgh Molecular Library Screening Center, 2008).
About 240 (0.11%) of roughly 220,000 compounds were called active.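 The calls were made as follows: active = inhibition of 50% or more in the single-dose primary screen; inactive = inhibition below 50%.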 What follows is part of a selection rich in actives, with near analogues and random picks from the rest.

tested on: hexokinase 1 [Trypanosoma brucei]; assay: TbHK1 enzyme activity blockers – biochemical, G6PDH-coupled NADH absorbance, MLSCN library, primary screen (AID 1430); settings: recombinant TbHK1, G6PDH-coupled NADH A340; at 10 µM; stronger effect = higher value

Row | SMILES | inhibition
1 | CCCc1nc(-c2cc3cc(C)ccc3[nH]c2=O)no1 | -10.1% (inactive)
2 | COc1ccc(NC(=O)c2cc3nc(-c4ccccc4)cc(C)n3n2)cc1OC | -16.7% (inactive)
3 | CCc1ccc(NC2Nc3cc(C)nn3S2)cc1 (centres undefined) | -2.97% (inactive)
4 | CCOC(=O)C1(c2ccccc2)NC(c2ccc(N(C)C)cc2)C2C(=O)N(C)C(=O)C21 (centres undefined) | -3.65% (inactive)
5 | COC(=O)NNC(=O)C1CCC(C)CC1 (centres undefined) | -0.712% (inactive)
6 | COc1ccc(/C=C/C(=O)Nc2c(C)nn(C)c2C)cc1COc1ccc(Br)cc1 | -11.6% (inactive)
7 | Cc1nc(-c2ccc(Cl)cc2)sc1C(=O)NN | -13% (inactive)
8 | Cc1ccc(-c2csc(NC(=O)c3cnccn3)n2)cc1C | -12.7% (inactive)
9 | COc1cccc(CC2(CO)CCCN(Cc3nc(-c4cccs4)oc3C)C2)c1 (centres undefined) | 6.9% (inactive)
10 | COC(=O)C1CCN(C(=O)c2cc(=O)[nH]c3ccccc23)CC1 | -8.77% (inactive)
11 | COCCNc1cc(NCCOC)c([N+](=O)[O-])cc1[N+](=O)[O-] | -26.9% (inactive)
12 | COc1ccc(C(=O)NNc2cc(C)nc(NNC(=O)c3ccc(OC)cc3)n2)cc1 | -5.16% (inactive)
13 | CCNC(=O)CC1C(=O)N(c2ccc(F)cc2)C(=O)N1Cc1cccs1 (centres undefined) | -6.58% (inactive)
14 | CCCN1CNC(=S)N(CCc2ccccc2)C1 | -4.25% (inactive)
15 | CC1(C)CC(=O)C=C(NCCCN2CCCC2=O)C1 | 0.498% (inactive)
16 | C=C(C)C(=O)Nc1cccc(C2=NOC3(C2)C[C@H](C(N)=O)N(C(=O)C(c2ccccc2)c2ccccc2)C3)c1 (some centres undefined) | 7.7% (inactive)
17 | COc1ccc(CCNC(=O)CN(c2ccccc2)S(C)(=O)=O)cc1 | 2.74% (inactive)
18 | Cc1ccc(SC(C)C(=O)NCc2ccc(F)cc2)cc1 (centres undefined) | 4.64% (inactive)
19 | Cc1nnsc1S(=O)(=O)Cc1ccccc1Cl | 5.71% (inactive)
20 | O=C(O)C(c1ccccc1)C1(O)CCCCC1 (centres undefined) | -7.32% (inactive)
21 | COc1cc(NC(=O)COC(=O)c2cnc(C)cn2)c(C)cc1[N+](=O)[O-] | -6.37% (inactive)
22 | Cc1ccc(-c2nc(SCC(=O)Nc3ccccc3OC(F)F)c3c(C)c(C(=O)O)sc3n2)cc1 | -36.7% (inactive)
23 | C/C(=N/NC(=O)c1cc(Cl)ccc1O)C12CC3CC(CC(C3)C1)C2 | -5.54% (inactive)
24 | O=C(CCN1C(=O)C2C3C=CC(C3)C2C1=O)Nc1ccccc1F (centres undefined) | -3.82% (inactive)

Row | SMILES | inhibition
25 | Cc1ccc(SC(=O)COc2ccc(C)c(C)c2)cc1 | 7.35% (inactive)
26 | S=c1nccc(-c2cc(Cl)sc2Cl)[nH]1 | -7.08% (inactive)
27 | C=CCn1c(COc2ccc(F)cc2)nnc1SCC(=O)Nc1cccc(S(N)(=O)=O)c1 | -3.84% (inactive)
28 | COc1ccc(C(=O)NC2(C(F)(F)F)NC(=O)N(CCCc3ccccc3)C2=O)c(OC)c1OC (centres undefined) | -4.23% (inactive)
29 | O=C(Nc1ccc(N2C(=O)c3cccc4cccc(c34)C2=O)cc1)c1ccc(N2CCCCC2)c([N+](=O)[O-])c1 | -9.23% (inactive)
30 | CC(C)[C@H](NC(=O)c1ccc(F)cc1)C(=O)OCC(=O)NC(=O)c1cccn1C | -0.221% (inactive)
31 | CN(CC#CCC(c1ccccc1)c1ccccc1)C(C)(C)C | -4.21% (inactive)
32 | S=C(NCc1ccc2c(c1)OCO2)NCc1ccco1 | -4.45% (inactive)
33 | O=C(CN1C(=O)C2C3C=CC(C3)C2C1=O)NCC1COc2ccccc2O1 (centres undefined) | -4.57% (inactive)
34 | O=C(c1ccc(N2CCOCC2)c([N+](=O)[O-])c1)N1CCN(S(=O)(=O)c2cccs2)CC1 | -0.582% (inactive)
35 | CCOC(=O)C(=O)Nc1nc(-c2ccccc2)c(CC)s1 | -8.25% (inactive)
36 | CC(=O)NC(Cc1ccc(F)c(F)c1)C(=O)NC1CCN(c2nnnn2-c2ccccc2)CC1 (centres undefined) | -4.26% (inactive)
37 | Cc1ccc(S(=O)(=O)NC(=O)Nc2nc(-c3ccc(F)c(F)c3)cs2)cc1 | -8.79% (inactive)
38 | CC(O)c1nc2c(c(=O)n(C)c(=O)n2C)n1C (centres undefined) | -12.1% (inactive)
39 | Cc1ccc(NC(=O)C(=O)NCC2CCN(C(=O)c3cccc([N+](=O)[O-])c3)CC2)cc1 | -4.84% (inactive)
40 | CSc1nnnn1-c1c(C)cc(C)cc1C | -0.934% (inactive)
41 | Cc1cc(C)n2nc(C(=O)N(C)C(c3ccccc3)c3ccccc3)nc2n1 | 1.27% (inactive)
42 | COCCCNc1nc2c(-c3cccc(C(F)(F)F)c3)nnn2c2ccccc12 | -3.92% (inactive)
43 | N#C/C(C(=S)Nc1ccccc1)=C1/NN=C(N2CCOCC2)N1c1ccccc1 | -22% (inactive)
44 | CN(C)c1ccc(C=C2C(=O)OC3(CCCC3)OC2=O)cc1 | -24.4% (inactive)
45 | COc1cccc(/C=N/Nc2ncc(C(F)(F)F)cc2Cl)c1O | 73.5% (active)
46 | Cc1ccccc1C(=O)NNC(=O)CN1C(=O)c2ccccc2C1=O | 0.726% (inactive)
47 | C#CCOCCOCCOCCNc1nc(N2CCN(C(=O)[C@H](CCC(=O)O)n3cc(C(N)CO)nn3)CC2)nc(N2CCN(C(=O)[C@H](Cc3ccc(O)cc3)n3cc(C(N)[C@H](C)CC)nn3)CC2)n1 (some centres undefined) | -6.04% (inactive)
48 | Cc1ccc(CNC(=O)COc2ccc(S(=O)(=O)NC(C)C)cc2)cc1 | -6.99% (inactive)

Row | SMILES | inhibition
49 | COc1ccc(OC)c(NC(=O)N[C@H](Cc2ccccc2)C(=O)NN)c1 | -2.36% (inactive)
50 | CN(C)CCCO/N=C(\c1ccccc1)c1ccncc1 | -6.34% (inactive)
51 | Cc1ccc(/C=C/C(=O)Nc2ccc([N+](=O)[O-])c(NC(=O)/C=C/c3ccc(C)o3)c2)o1 | -13.6% (inactive)
52 | N#Cc1c(N)nc2c(c1N)CC(C(F)(F)F)O2 (centres undefined) | 4.59% (inactive)
53 | O=C(Cn1c(N2CCN(C/C=C/c3ccccc3)CC2)nc2ccccc21)c1ccccc1 | -2.21% (inactive)
54 | CC(=O)Nc1ccc(S(=O)(=O)N(CCc2ccccc2)CC(=O)N/N=C/c2ccc(C(=O)O)cc2)cc1 | -12.9% (inactive)
55 | Cc1ccc(CNC(=O)CC2Sc3ccccc3NC2=O)cc1 (centres undefined) | -3.22% (inactive)
56 | COc1ccccc1NC(=O)CC(NCCN(C)C)C(=O)O (centres undefined) | -1.3% (inactive)
57 | CCOC(=O)C1CCN(C(=O)C2(NC(=O)Nc3cccc(F)c3)CCCCC2)CC1 | -1.28% (inactive)
58 | C/C(CC1CC(C)(C)OC1=O)=N/Nc1nc(-c2ccccc2)cs1 (centres undefined) | -4.91% (inactive)
59 | CCOC(=O)C1CCN(CCC(=O)Nc2cccc(C)c2)CC1 | -3.14% (inactive)
60 | O=c1c(-c2ccccc2)cnc2n1CCS2 | -3.12% (inactive)
61 | Cc1[nH]n(C)c(=O)c1N=Nc1ccc(S(C)(=O)=O)cc1 | -42.5% (inactive)
62 | O=C1C(=O)N(c2ccccc2)c2ccccc21 | -11.4% (inactive)
63 | COc1ccc(NS(=O)(=O)c2cc(NC(=O)CC(=O)c3ccc([N+](=O)[O-])cc3)ccc2C)cc1 | -3.8% (inactive)
64 | COC(=O)c1c(NC(=O)COC(=O)[C@@H](NS(=O)(=O)c2ccccc2)C(C)C)sc2c1CCC2 | -13.7% (inactive)
65 | CCOc1ccccc1C(=O)NC1CC2CCCC(C1)N2Cc1ccccc1 (centres undefined) | 3.91% (inactive)
66 | CCCCN(C(=O)c1ccc(OC(F)(F)F)cc1)c1c(N)n(CCC)c(=O)[nH]c1=O | 2.61% (inactive)
67 | O=C(COC(=O)[C@H](Cc1ccccc1)NC(=O)c1cccs1)Nc1cc(F)ccc1F | 6.99% (inactive)
68 | Cc1ccc(C2=N/C(=C\c3ccc(OS(=O)(=O)c4ccc(C)cc4)cc3)C(=O)O2)cc1 | 2.44% (inactive)
69 | Cc1ccc(N(C(=O)Cc2cccs2)C(C(=O)NCC2CCCO2)c2ccncc2)cc1 (centres undefined) | -7.37% (inactive)
70 | CCOC(=O)c1cccnc1NC(=O)c1ccncc1 | -3.95% (inactive)
71 | OCCCNC(c1ccccc1)c1ccc(O)cc1 (centres undefined) | 0.734% (inactive)
72 | Cc1cc(Cl)ccc1OCCCC(=O)NCc1ccncc1 | 3.38% (inactive)

Row | SMILES | inhibition
73 | O=C1NC(c2cccc(Cl)c2)Nc2ccccc21 (centres undefined) | -2.98% (inactive)
74 | Cc1ccc(C)c(Cn2nnc3c(=O)[nH]c(C(=O)Nc4ccc(F)cc4)nc32)c1 | 1.66% (inactive)
75 | Cc1cc(OC(=O)c2ccccc2)c([N+](=O)[O-])c(=O)[nH]1 | -5.67% (inactive)
76 | O=C(c1ccncc1)c1ccc([N+](=O)[O-])cc1 | -1.97% (inactive)
77 | O=C(OCC(=O)N1CCOCC1)c1ccc(N2CCOCC2)c([N+](=O)[O-])c1 | -6.48% (inactive)
78 | Cc1ccc(Nc2nc(CSc3nnc(-c4ccncc4)n3-c3ccccc3C)cs2)cc1 | -6.74% (inactive)
79 | CCOC(=O)N1CCC(C(N)=O)CC1 | 4.5% (inactive)
80 | Cc1onc(C(=O)NCc2ccc(F)cc2)c1[N+](=O)[O-] | -2.07% (inactive)
81 | N#Cc1ccc(Oc2ccc(C(F)(F)F)cc2NC(=O)c2ccc(F)cc2)cc1 | -2.47% (inactive)
82 | Cc1ccc2[nH]c(C)c(CCNC(=O)NC3CCCCC3)c2c1 | -1.75% (inactive)
83 | COC(=O)c1ccc(NC(=S)NN2CCOCC2)cc1 | 0.284% (inactive)
84 | O=C(NCCN1CCOCC1)c1cc(Sc2cccc(Cl)c2)nc2ccccc12 | -12.6% (inactive)
85 | O=C(CCc1[nH]c2ccccc2c1Sc1ccccc1)N(CCO)CCO | 19.8% (inactive)
86 | Fc1ccc(/C=N/Nc2nc(-c3cccnc3)nc3ccccc23)cc1 | -55.8% (inactive)
87 | COc1ccc(/C=N/S(=O)(=O)c2ccccc2)cc1OC | -6.73% (inactive)
88 | Cc1ccccc1NC(=S)N(CCCN1CCOCC1)Cc1cccs1 | 25.4% (inactive)
89 | COC(=O)C1CCN(CC(N)=O)CC1 | 60.6% (active)
90 | O=C1CC(c2cccc(Cl)c2)CC(O)=C1C=Nc1ccccc1 (centres undefined) | -3.36% (inactive)
91 | CC(=O)Nc1ccc(Nc2c([N+](=O)[O-])cc(S(C)(=O)=O)cc2[N+](=O)[O-])cc1 | -2.68% (inactive)
92 | CC1CCCN(C(=O)c2ccc3c(c2)C(=O)N(CCC2=CCCCC2)C3=O)C1 (centres undefined) | 9.11% (inactive)
93 | CC12C(=O)N(c3ccccc3)C(=O)C1C(c1ccccc1)N1CCCN12 (centres undefined) | -4.21% (inactive)
94 | Cn1nc(C(F)(F)F)cc1-c1ccc(/C=C(\C#N)C(=O)c2cccc(C(F)(F)F)c2)s1 | 20.2% (inactive)
